The text below walks through data of ChEMBL document CHEMBL3988442, “University of Dundee, Small-Polar-MMV Screening Library” (2021).

Set-up in all cases: scale not given: direction of the effect not stated beside the values
Assay [1] addresses Protein translocase subunit SecA (Escherichia coli (strain K12)) (UniProt P10408). Kind of assay: Assay to Identify E. coli SecA ATPase Inhibitors. In kind it is functional. Particulars: 30 µM.
In assay [2] the target is T1, Ubiquitin-activating enzyme e1, putative (Leishmania donovani (strain BPK282A1)) (UniProt E9BSI1).
T1 sequence (whole entry): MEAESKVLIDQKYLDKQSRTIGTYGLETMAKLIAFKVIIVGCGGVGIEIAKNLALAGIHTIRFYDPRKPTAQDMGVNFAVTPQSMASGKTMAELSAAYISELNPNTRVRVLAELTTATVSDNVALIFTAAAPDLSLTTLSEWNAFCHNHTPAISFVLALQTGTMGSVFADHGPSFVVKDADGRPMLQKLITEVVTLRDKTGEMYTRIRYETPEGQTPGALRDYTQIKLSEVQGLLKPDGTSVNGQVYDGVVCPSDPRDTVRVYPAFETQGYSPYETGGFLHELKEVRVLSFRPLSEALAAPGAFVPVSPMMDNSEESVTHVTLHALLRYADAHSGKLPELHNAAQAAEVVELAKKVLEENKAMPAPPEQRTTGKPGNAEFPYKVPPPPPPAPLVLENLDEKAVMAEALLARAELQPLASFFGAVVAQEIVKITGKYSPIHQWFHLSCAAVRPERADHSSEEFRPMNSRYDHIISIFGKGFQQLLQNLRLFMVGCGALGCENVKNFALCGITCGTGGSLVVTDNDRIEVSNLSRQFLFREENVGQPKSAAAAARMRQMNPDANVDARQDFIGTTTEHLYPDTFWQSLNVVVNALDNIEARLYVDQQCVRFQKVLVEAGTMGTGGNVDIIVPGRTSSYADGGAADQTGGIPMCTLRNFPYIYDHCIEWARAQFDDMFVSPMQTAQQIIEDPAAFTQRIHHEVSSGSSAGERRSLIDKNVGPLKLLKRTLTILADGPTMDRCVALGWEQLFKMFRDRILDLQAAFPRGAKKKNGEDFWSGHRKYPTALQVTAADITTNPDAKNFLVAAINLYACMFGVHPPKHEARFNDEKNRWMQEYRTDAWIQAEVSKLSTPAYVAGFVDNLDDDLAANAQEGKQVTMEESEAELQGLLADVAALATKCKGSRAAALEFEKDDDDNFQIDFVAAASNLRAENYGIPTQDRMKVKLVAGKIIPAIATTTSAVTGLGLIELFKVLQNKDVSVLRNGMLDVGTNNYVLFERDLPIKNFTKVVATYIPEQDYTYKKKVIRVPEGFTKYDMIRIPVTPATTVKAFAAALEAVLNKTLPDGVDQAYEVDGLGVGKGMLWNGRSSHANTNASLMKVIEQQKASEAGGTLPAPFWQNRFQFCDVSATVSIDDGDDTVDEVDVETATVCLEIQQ
Kind of assay: Leishmania donovani Ubiquitin Activating Enzyme (LdE1). The conditions noted are these: 30 µM. In kind it is functional.

Assay [3] addresses Sialic acid-binding Ig-like lectin 9 (Homo sapiens) (UniProt Q9Y336). Kind of assay: Hs-Siglec9 ALPHAscreen SOP 20170721. Particulars: 10 µM.
Another assay deals with Trypanosoma cruzi. Kind of assay: Trypanosoma cruzi phosphomannomutase and mannose-1-phosphate guanylyltransferase assay. In kind it is functional. The conditions noted are these: 10 µM.
Assay [4] has as its target T2, Arginase-2, mitochondrial (Homo sapiens) (UniProt P78540).
T2 sequence (whole entry): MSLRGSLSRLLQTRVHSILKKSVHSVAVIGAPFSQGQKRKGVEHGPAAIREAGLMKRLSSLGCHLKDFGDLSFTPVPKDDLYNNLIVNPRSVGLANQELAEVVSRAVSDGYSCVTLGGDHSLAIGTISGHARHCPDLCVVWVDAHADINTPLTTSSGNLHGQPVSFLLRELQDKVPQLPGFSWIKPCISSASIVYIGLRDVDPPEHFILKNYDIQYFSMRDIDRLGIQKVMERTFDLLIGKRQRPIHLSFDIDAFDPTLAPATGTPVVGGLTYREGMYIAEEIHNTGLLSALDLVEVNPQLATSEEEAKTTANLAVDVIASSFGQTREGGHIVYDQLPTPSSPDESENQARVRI
Kind of assay: in vitro enzyme assay to detect the production of urea directly proportional to the activity of Arginase II. Also: in the data most compounds retested in dose-response had high values. In kind it is functional. The conditions noted are these: 33.3 µM.

For assay [5], the target named is T3, Proteasome subunit beta (Trypanosoma cruzi) (UniProt O96673).
T3 sequence (whole entry): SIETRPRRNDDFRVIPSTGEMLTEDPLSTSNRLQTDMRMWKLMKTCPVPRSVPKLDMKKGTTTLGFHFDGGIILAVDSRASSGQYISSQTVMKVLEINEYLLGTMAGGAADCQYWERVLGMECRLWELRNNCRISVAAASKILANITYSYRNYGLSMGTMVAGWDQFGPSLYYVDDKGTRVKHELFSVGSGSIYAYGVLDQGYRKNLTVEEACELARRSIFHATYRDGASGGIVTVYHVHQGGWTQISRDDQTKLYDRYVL
Kind of assay: Trypanosoma cruzi proteasome chymotrypsin-like activity (TcProtChymo) assay. Also: in the data most compounds retested in dose-response had high values. In kind it is functional. The conditions noted are these: 9.37 µM.

The species named for a further assay is Homo sapiens. Kind of assay: To identify inhibition of the IFN signalling (Jak-Stat) pathway via expression of an eGFP reporter gene under the control of an IFN-stimulated response element (ISRE) containing MxA promoter. It is filed as functional. Particulars: 30 µM. On the technique in general: In a reporter assay the amount or activity of a reporter protein is the signal.

The target of assay [6] is T4, Tyrosyl-tRNA synthetase, putative (Trypanosoma cruzi (strain CL Brener)) (UniProt Q4DSP6).
T4 sequence (whole entry): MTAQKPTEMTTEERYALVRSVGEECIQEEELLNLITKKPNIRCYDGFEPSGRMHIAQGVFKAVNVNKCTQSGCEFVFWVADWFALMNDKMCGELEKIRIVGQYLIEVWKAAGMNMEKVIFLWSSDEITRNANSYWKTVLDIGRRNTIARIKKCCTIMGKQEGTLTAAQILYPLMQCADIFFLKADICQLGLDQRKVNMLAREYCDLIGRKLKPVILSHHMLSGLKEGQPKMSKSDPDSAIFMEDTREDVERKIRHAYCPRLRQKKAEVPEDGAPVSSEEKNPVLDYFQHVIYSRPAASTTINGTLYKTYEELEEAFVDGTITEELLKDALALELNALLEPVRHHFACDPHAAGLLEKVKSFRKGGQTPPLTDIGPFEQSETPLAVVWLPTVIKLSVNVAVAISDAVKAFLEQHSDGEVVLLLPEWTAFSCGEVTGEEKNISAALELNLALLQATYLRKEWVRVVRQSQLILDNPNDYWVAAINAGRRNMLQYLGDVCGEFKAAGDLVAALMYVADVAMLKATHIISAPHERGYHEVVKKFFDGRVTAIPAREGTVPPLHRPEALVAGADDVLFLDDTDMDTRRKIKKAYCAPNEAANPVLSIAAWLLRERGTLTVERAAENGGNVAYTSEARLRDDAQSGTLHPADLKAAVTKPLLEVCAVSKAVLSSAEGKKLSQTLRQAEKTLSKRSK
Kind of assay: Trypanosoma cruzi tyrosyl tRNA synthetase (TcYRS) _High Tyrosine SOP. Also: in the data most compounds retested in dose-response had high values. It is filed as functional. Particulars: 30 µM.

Assay [7] addresses T4, Tyrosyl-tRNA synthetase, putative (Trypanosoma cruzi (strain CL Brener)). Kind of assay: Trypanosoma cruzi tyrosyl tRNA synthetase (TcYRS) SOP. The conditions noted are these: 30 µM. It is filed as functional.
Assay [8] has as its target Chromo domain-containing protein 1 (Saccharomyces cerevisiae (strain ATCC 204508 / S288c) (Baker's yeast)) (UniProt P32657). Kind of assay: ScCHD-1 Enzyme Inhibition Assay. Also: in the data most compounds retested in dose-response had high values. It is filed as functional. Particulars: 30 µM.

For part of these data: Measured potencies and affinities stand elsewhere.

Chain of Sialic acid-binding Ig-like lectin 9 (Homo sapiens) (Q9Y336 whole entry): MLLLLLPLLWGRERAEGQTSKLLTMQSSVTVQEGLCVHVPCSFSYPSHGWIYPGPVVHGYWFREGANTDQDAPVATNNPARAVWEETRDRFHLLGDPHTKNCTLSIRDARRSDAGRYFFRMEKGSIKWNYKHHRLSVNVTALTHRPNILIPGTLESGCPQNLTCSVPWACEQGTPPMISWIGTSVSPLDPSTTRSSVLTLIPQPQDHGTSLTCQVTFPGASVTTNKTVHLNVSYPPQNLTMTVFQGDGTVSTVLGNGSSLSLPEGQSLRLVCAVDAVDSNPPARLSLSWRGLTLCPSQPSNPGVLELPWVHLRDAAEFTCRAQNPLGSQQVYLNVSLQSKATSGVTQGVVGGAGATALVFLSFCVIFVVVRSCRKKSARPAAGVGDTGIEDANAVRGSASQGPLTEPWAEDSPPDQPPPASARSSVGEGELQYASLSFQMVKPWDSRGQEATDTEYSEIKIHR
Chain of Chromo domain-containing protein 1 (Saccharomyces cerevisiae (strain ATCC 204508 / S288c) (Baker's yeast)) (P32657 whole entry, the tested form may be a part): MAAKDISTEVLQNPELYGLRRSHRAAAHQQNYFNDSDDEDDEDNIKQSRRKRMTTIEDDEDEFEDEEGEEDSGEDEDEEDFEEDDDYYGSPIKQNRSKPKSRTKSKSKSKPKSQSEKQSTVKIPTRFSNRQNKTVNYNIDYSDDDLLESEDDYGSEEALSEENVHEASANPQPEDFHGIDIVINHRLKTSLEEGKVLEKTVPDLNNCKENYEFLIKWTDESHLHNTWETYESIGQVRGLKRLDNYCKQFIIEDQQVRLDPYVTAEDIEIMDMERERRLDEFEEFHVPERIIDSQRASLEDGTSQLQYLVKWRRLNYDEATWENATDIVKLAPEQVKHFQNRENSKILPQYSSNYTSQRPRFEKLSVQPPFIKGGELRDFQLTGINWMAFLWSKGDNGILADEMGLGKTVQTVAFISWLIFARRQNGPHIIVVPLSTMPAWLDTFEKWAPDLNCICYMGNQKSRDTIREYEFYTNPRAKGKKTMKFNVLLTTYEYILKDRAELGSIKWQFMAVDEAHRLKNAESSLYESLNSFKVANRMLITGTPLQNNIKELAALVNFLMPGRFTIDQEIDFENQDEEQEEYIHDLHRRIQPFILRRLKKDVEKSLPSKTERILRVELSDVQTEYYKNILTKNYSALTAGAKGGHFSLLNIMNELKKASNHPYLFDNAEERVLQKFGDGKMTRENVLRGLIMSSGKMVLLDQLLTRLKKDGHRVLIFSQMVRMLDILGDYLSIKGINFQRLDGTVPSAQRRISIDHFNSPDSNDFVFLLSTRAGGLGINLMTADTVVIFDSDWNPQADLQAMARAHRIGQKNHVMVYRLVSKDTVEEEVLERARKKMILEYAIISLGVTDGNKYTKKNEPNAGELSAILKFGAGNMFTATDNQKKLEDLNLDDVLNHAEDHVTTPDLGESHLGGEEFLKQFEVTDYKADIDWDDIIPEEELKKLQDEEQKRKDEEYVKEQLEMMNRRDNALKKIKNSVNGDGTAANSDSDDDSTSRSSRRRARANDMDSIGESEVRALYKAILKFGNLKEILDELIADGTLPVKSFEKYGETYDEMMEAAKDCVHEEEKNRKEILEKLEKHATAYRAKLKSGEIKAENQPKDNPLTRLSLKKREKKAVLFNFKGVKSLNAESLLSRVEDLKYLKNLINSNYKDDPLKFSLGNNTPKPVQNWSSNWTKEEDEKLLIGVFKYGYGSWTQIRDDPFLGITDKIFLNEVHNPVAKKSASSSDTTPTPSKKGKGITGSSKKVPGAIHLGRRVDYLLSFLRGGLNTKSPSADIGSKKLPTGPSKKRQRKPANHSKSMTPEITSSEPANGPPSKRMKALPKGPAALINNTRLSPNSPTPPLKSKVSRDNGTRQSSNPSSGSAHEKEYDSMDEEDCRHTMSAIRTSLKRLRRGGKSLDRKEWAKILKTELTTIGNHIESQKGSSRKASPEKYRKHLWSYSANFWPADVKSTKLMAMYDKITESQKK
Chain of Protein translocase subunit SecA (Escherichia coli (strain K12)) (P10408 whole entry): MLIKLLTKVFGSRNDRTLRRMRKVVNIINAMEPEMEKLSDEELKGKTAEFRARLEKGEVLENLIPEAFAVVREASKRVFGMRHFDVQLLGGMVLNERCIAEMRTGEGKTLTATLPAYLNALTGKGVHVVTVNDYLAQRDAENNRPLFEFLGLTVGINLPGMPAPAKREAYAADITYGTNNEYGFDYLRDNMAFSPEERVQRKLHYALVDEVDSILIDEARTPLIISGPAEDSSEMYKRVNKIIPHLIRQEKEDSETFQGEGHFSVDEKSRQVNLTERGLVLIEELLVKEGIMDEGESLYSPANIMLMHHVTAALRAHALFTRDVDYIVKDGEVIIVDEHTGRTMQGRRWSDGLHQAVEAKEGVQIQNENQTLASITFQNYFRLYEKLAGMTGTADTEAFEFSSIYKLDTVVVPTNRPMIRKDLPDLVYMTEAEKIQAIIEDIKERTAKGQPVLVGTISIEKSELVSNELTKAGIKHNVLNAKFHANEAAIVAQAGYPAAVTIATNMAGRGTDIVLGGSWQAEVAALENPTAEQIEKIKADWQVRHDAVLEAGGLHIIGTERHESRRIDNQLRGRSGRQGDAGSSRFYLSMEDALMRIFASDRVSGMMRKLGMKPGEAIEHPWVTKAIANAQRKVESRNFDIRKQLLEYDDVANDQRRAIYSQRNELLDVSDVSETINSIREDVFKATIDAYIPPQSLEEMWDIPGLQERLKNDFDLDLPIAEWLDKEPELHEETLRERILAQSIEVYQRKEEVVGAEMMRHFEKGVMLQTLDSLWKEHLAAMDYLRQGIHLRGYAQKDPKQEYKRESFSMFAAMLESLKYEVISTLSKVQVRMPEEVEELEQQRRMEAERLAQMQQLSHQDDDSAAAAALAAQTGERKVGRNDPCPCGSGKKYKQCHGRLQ

Take `Cn1cnc2c1CCN(CCS(=O)(=O)c1ccccc1)C2`: the Percent Effect in assay [1] was -3.11%; in assay [2], 2.67%; in assay [3], 3.94%; in the assay on Trypanosoma cruzi, 2.21%; in assay [4], -5.32%; in [5] it was 3.48%. The Percent Effect in the assay filed under Homo sapiens was 20.9%; in [6], 0.526%; in [7], 5.13%; in assay [8], -6.73%.

For the compound `CCC1CN(C(=O)c2ccc(Cl)cc2O)CCN1C(C)C` (stereo not given), the Percent Effect in assay [1] is -4.41%; in [2], 2.7%; in assay [3], 8.13%; in the assay on Trypanosoma cruzi, 6.5%; in assay [4], 11.5%; in assay [5], 6.34%. The Percent Effect was 12.9% in the assay filed under Homo sapiens, 4.79% in assay [6], 9.76% in assay [7] and -3.73% in [8].

In the case of `COc1ncc(C2(O)CCN(Cc3c(F)cccc3F)CC2)c(OC)n1`, the Percent Effect in assay [1] was -3.32%; in assay [2] it was 9.33%; in assay [3], -4.97%; in the assay on Trypanosoma cruzi it was 1.97%; in [4], -4.87%; in [5] it was 13.3%. The Percent Effect was 15.3% in the assay filed under Homo sapiens, 2.12% in assay [6], 0% in [7] and -21.1% in assay [8].

In the case of `CC(=O)N1[C@H](CN(C)C)C[C@@H]2CN(C(=O)c3cccc(F)c3)CC[C@@H]21`, the Percent Effect in [1] was -6.12%; in [2] it was 9.09%; in assay [3], -5.21%; in the assay with Trypanosoma cruzi it was -3.19%; in assay [4], -12.8%; in assay [5], 14.2%. Also, the Percent Effect in the assay listed under Homo sapiens was 14.5%; in assay [6], 3.87%; in assay [7] it was 0%; in assay [8], -5.63%.

As for `CN(C)c1cc(C(=O)N2CCCC(n3cccn3)C2)ccn1` (stereo not given), the Percent Effect in [1] is -2.71%; in assay [2], 5.13%; in [3], 3.76%; in the assay on Trypanosoma cruzi, 1.97%; in assay [4], 3.69%; in [5] it was 2.47%. In addition, the Percent Effect in the assay listed under Homo sapiens was 18.3%; in assay [6], -4.31%; in assay [7], 18.1%; in assay [8], -3.29%.

Consider `CN1CCN(c2cc(CNC(=O)c3ccc(=O)n(C)c3)ccn2)CC1`, for which the Percent Effect in [1] is -2.29%; in assay [2], 20.5%; in [3], -8.46%; in the assay on Trypanosoma cruzi it was 7.04%; in [4], 2.87%; in [5], 13.9%. The Percent Effect in the assay filed under Homo sapiens was 13.3%; in assay [6], -0.478%; in [7], 22.9%; in assay [8], -8.95%.

As for `CC(C)(C)c1n[nH]c(C2CN(C(=O)CCC3CC3)CCO2)n1` (stereo not given), the Percent Effect in assay [1] is -3.72%; in [2], 5.13%; in assay [3], -3.95%; with Trypanosoma cruzi, 9.86%; in assay [4], -1.23%; in assay [5] it was 5.38%. Also, the Percent Effect in the assay filed under Homo sapiens is -22.9%; in assay [6], 3.35%; in assay [7], 13.2%; in assay [8] it was -2.58%.

For `Cc1cnn(CC2CCCN2C(=O)c2ccc3nnc(C)n3c2)c1` (stereo not given), the Percent Effect in [1] is -1.55%; in assay [2] it was -5.13%; in assay [3] it was -9.94%; with Trypanosoma cruzi, 1.03%; in assay [4] it was 2.87%; in [5], 4.01%. The Percent Effect was 8.47% in the assay filed under Homo sapiens, -2.39% in [6], -3.61% in [7] and -5.71% in assay [8].

On to `CCn1cnnc1CNC(=O)N1CCOCC1`, for which the Percent Effect in [1] was -3.29%; in assay [2], 0%; in [3], 6.4%; in the assay with Trypanosoma cruzi it was -3.41%; in assay [4], 2.66%; in assay [5], 2.97%. The Percent Effect in the assay listed under Homo sapiens was -3.83%; in assay [6] it was 2.63%; in [7], 0%; in [8], -2.64%.

Consider `CN(C)c1cc2c(nn1)CCN(C(=O)Cc1noc3ccccc13)C2`, for which the Percent Effect in [1] was -0.898%; in [2], 0%; in assay [3], -2.79%; with Trypanosoma cruzi it was 6.85%; in assay [4] it was 2.87%; in [5], -0.427%. The Percent Effect is -24.3% in the assay filed under Homo sapiens, 4.31% in assay [6], -1.21% in [7] and -2.37% in assay [8].

Turning to `CCCOCCCNc1nccc(-c2cn(C)nc2C)n1`, the Percent Effect was -7.46% in [1]; 0% in assay [2]; 9.13% in assay [3]; 12.5% with Trypanosoma cruzi; -3.85% in [4]; 13.7% in [5]. Further, the Percent Effect was 36.5% in the assay listed under Homo sapiens, 5.85% in assay [6], 17.1% in assay [7] and -2.61% in assay [8].

Regarding `CCOC(=O)CNC(=O)c1cccnc1Oc1ccc(Cl)cc1`, the Percent Effect in [1] came to 3.19%; in [2], 1.3%; in [3] it was 56.3%; in the assay with Trypanosoma cruzi, 0.375%; in assay [4] it was 6.85%; in assay [5], 11.6%. Moreover, the Percent Effect was 25.5% in the assay listed under Homo sapiens, 3.87% in assay [6], 0% in assay [7] and -12.4% in assay [8].
